FLuc counter: qHTS profiling assay for firefly luciferase inhibitor/activator using purifed enzyme and Km concentrations of substrates (counterscreen for miR-21 project) | purified FLuc, Km substrates, luminescence inhibition | Potency, µM (top dose mostly 57.5 µM), inactives show at the highest dose activity change, negative = inhibition, hits mostly inhibitors | hit rate 6.9% among 360,000;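 note: plate controls were vehicle for no effect and reference inhibitor for full effect; nearly all actives have a fitted effect of over 55% in size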
Target sequence (P08659 whole entry, looked up): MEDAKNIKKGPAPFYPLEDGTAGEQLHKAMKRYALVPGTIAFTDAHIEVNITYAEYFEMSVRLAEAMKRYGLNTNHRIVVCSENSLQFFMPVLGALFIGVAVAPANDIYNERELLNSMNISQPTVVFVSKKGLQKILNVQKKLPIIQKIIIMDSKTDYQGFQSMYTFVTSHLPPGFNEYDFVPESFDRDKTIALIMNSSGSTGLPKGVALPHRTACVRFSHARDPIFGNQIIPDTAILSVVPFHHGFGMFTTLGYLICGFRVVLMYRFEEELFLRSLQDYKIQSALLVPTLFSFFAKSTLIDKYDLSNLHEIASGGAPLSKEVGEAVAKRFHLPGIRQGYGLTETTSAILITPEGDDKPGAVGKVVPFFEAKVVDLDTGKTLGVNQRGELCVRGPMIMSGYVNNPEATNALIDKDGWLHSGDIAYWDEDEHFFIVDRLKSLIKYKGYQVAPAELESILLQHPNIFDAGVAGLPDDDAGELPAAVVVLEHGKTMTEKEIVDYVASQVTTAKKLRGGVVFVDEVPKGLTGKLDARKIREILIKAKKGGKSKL
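Purified P. pyralis luciferase (10nM final) with 10uM D-luciferin and 10uM ATP (Km levels) in 50mM Tris acetate pH 7.5, 10mM Mg acetate, 0.01% Tween-20, 0.05% BSA; qHTS 6-point titration, ~60 µM downward; luminescence read.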
KinaseGlo FLuc: Counterscreen for Luciferase (Kinase-Glo TM) Inhibition; AID 1379, 2008; hit rate 0.28% among 200,000; Potency, µM (highest dose often 38.3 µM), without a hit: at the highest dose activity change, negative = inhibition, most hits filed as inhibitors; Kinase-Glo luciferase, ATP luminescence, 8 min; note: % is set by controls: 0 for no effect and ±100 for the full control effect; nearly all actives have a fitted effect of over 60% in size
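Light output from Kinase-Glo luciferase with luciferin and 10 uM ATP in 50 mM imidazole pH 7.2, KCl, MgCl2, Tween 20, BSA; compound pin-delivered, 8-min ambient incubation, then luminescence read.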
NPC1 promoter act: qHTS Assay for NPC1 Promoter Activators; Huh7 NPC1 promoter luciferase reporter, 24 h; Potency, µM (series often up to 9.22 µM), for the others: at the top dose activation, actives largely listed as activators; hit rate 2.4% among 320,000; note: % of control where 0% means no effect; nearly all actives have a fitted effect of over 60% in size
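NPC1 promoter–luciferase Huh7 cells; 24 h compound; luminescence.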
ELG1 genotox: qHTS screen for small molecules that induce genotoxicity in human embryonic kidney (HEK293T) cells expressing luciferase-tagged ELG1; HEK293T ELG1-luciferase reporter, luminescence, 16 h; Potency, µM (top dose mostly 46 µM), inactives show top-dose activity change, positive = activation, hits mostly activators; hit rate 1.3% among 330,000; AID 504466, 2011; note: % of control where 0% means no effect; nearly all actives have a fitted effect of over 60% in size
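Reporter readout depends on ELG1 protein level, which increases with genetic stress. After 16 hr compound exposure at 37 °C, luciferase activity was quantified using ONE-Glo.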
SMN2 splice enh: qHTS Assay for Enhancers of SMN2 Splice Variant Expression; AID 1458, 2008; hit rate 2.8% among 210,000; Potency, µM (highest dose often 46.1 µM), for inactives: top-dose activity change, positive = activation, hits mostly activators; HEK293 SMN2-luciferase splicing reporter, luminescence, 30-36 h; note: % of control where 0% means no effect; nearly all actives have a fitted effect of over 55% in size
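HEK293 cells carry an SMN2 minigene-luciferase reporter in which exon 7 inclusion puts luciferase in frame. Cells were seeded at 2000 cells/well, attached for 10-12 hours, then exposed to compounds for 30-36 hours at 37C before ONE-Glo luminescence.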
Rab9 prom act: qHTS Assay for Rab9 Promoter Activators. Huh7 Rab9 promoter-luciferase reporter, luminescence, 24 h. hit rate 2.8% among 320,000. Potency, µM (series often up to 9.22 µM), inactives show at the top dose activation, negative = inhibition, hits mostly activators; note: % of control where 0% means no effect; nearly all actives have a fitted effect of over 60% in size
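Cell-based reporter: Huh7 stable for Rab9 promoter-driven luciferase, plated in reduced-serum medium with 10% FBS at 1500 cells/well, compound-treated 24 h at 37 °C, luminescence read after 10 min reagent.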
Starred values were filed as active, the others as inactive; ? = inconclusive; · = no result shown. Compounds with a hit are over-represented: about 7.4% of the library has one in this group of screens. Calls come from the whole dose curve; as a rule, active = well fitted curve in the direction sought with a large enough effect; inconclusive = small, poorly fitted or top-dose-only effect, or another doubt; inactive = no such curve, though single readings can be large; an effect the other way counts as inactive or inconclusive. Potency is the fitted concentration of half-maximal effect.

SMILES | FLuc counter | KinaseGlo FLuc | NPC1 promoter act | ELG1 genotox | SMN2 splice enh | Rab9 prom act
COCCNC(=O)C(=O)NNC(=O)c1ccccc1OC | -18% | 0% | 1% | 0% | · | -7%
COc1ccc([C@H]2[C@H](C(=O)OC(C)(C)C)N3N=Cc4ccccc4C3C23C(=O)c2ccccc2C3=O)cc1OC (stereo not given in full) | 15µM* | -3% | 0% | -2% | 10% | -2%
Brc1ccc(-c2nc(-c3cccnc3)no2)o1 | 17µM* | -27% | 4µM* | ? | ? | 2.8µM*
COc1ccc(OC)c(CNC(=O)c2ccc(NC(=O)c3nsc4ccccc34)cc2)c1 | 6.7µM* | · | · | · | · | ·
Cc1nn(-c2ccccc2)c(C)c1CN | -1% | -4% | -3% | 2% | · | -10%
COc1ccc(-n2c(/C=C/c3ccccc3F)nc3cc(OC)c(OC)cc3c2=O)cc1Cl | 1% | · | · | · | · | ·
Cc1cccc(-n2ncc3c(NC(C)C)ncnc32)c1 | 2.4µM* | -3% | 3.2µM* | 2.6µM* | 3.5µM* | 0.89µM*
COc1cc2ncc(-c3ccccc3)nc2cc1OC | · | · | · | · | 28µM* | ·
Cc1cc(C(=O)CSc2ncccn2)c(C)n1Cc1ccco1 | 3µM* | 0% | 1µM* | ? | 3.5µM* | 0.56µM*
CC(C)(C)c1cc(NC(=O)C2CCCO2)no1 (stereo not given) | 15µM* | -2% | ? | ? | ? | 27%
CCN1CCN(c2ncnc3c2cnn3-c2ccc(Cl)cc2)CC1 | 6µM* | · | 1.6µM* | ? | · | 1.8µM*
COc1ccc(NC(C)(C)c2nnnn2-c2c(C)cccc2C)cc1 | 2% | · | -2% | -5% | · | -3%
COc1ccc(/C=N/Nc2ncnc3scc(-c4ccccc4)c23)cc1OC | ? | 3% | -2% | -9% | 2% | 7%
FC(F)Oc1ccc(NC(=S)NC23CC4CC(CC(C4)C2)C3)cc1 | 19µM* | · | 3% | -14% | · | 22%
N/C(=N\N=C\c1ccc(O)cc1)c1nonc1N | 11µM* | ? | 3.2µM* | ? | 16µM* | 3.5µM*
CCOC(=O)c1cc(-c2ccc(OC)cc2)n(CCC(=O)NCCc2ccc(OCC)c(OCC)c2)c1C | -1% | · | · | · | · | ·
CCc1ccc(-c2nc3cc(NC(=O)c4ccc(F)cc4)ccc3o2)cc1 | -2% | · | · | · | ? | ·
Nc1nnc(-c2ccc(Cl)c(Cl)c2)s1 | ? | 3% | 2% | 1% | 3% | 14%
O=c1oc(-c2ccccc2NS(=O)(=O)c2ccc(F)cc2)nc2ccccc12 | 1% | · | -2% | -3% | · | -1%
COc1ccccc1-n1c(=O)oc2ccc(Cl)cc2c1=O | 13µM* | -3% | ? | 6% | · | 4%
O=C(Nc1ccc(SC(F)(F)F)cc1)c1ccccn1 | 0.85µM* | -18% | ? | 2.3µM* | 2.2µM* | 1.4µM*
N/C(=N\OC(=O)c1cccc(Br)c1)c1ccc(Br)cc1 | ? | -4% | 24% | 12% | -5% | 11%
CC(C)(C)c1ccc(C(=O)NCCC(=O)Nc2ccc3c(c2)OCCO3)cc1 | -1% | · | 16% | 14% | · | 2%
Cc1ccc2onc(CC(=O)N(C)c3ccccc3)c2c1 | 4.8µM* | · | · | · | · | ·
Cc1ccc(OC(=O)COc2ccccc2)c(-n2nc3ccccc3n2)c1 | 8.5µM* | -2% | 3.5µM* | 7.3µM* | 20% | 2µM*
SMILES | FLuc counter | KinaseGlo FLuc | NPC1 promoter act | ELG1 genotox | SMN2 splice enh | Rab9 prom act
CCCn1c(SCC(=O)c2cc(C)n(-c3cc(C)on3)c2C)n[nH]c1=O | -5% | · | -1% | -5% | · | -7%
O=C(c1ccc(Cl)cc1)c1c[nH]c(C(=O)NNc2ccccc2)c1 | 3% | 2% | 0% | ? | -17% | 15%
COc1ccc(-c2nc3ccccc3n2OCC(=O)O)cc1 | 3µM* | -27% | 9% | ? | · | 19%
Nc1nn(-c2ccccc2)nc1C(=O)OCc1ccc(Cl)cc1 | -17% | · | · | · | -5% | ·
COc1ccc2c(c1)CCc1c(C(=O)N3CC4(C)CC3CC(C)(C)C4)noc1-2 (stereo not given) | -2% | -1% | -2% | -7% | -17% | -7%
O=C(Nc1ccc(Oc2cccc3ccccc23)cc1)c1ccco1 | 24µM* | -5% | 4% | ? | -54% | 13%
CC(C)(C)NC(=O)c1cccc(NC(=O)CSc2ccc(Cl)cc2)c1 | 11µM* | -1% | 1% | -4% | -18% | -6%
Cc1ccsc1/C=C1\SC(N)=NC1=O | ? | -9% | 18% | 14% | 15% | 25%
CCOc1cc2[nH]c(=O)n(CCC(=O)N3CCN(c4cccc(Cl)c4)CC3)c(=O)c2cc1OCC | -2% | · | · | · | · | ·
COc1ccc(-c2cnn(-c3ccccc3)c2N)cc1OC | 1% | 7% | 2% | 1% | -4% | -5%
CCOc1ccc(CN(C(=O)c2cc3ccccc3oc2=O)C2CCS(=O)(=O)C2)cc1 (stereo not given) | 12µM* | · | ? | ? | · | 3.2µM*
COc1cccc(CN=C2Nc3ccccc3CS2)c1 | 12µM* | -7% | 2.8µM* | ? | 14µM* | 3.2µM*
CCOc1ccc(Nc2ncnc3c2cnn3-c2ccccc2)cc1 | 5% | 5% | 21% | 18µM* | -2% | 25%
O=C(Nc1ccccc1C(=O)O)c1cccc(C(=O)Nc2ccccc2C(=O)O)c1 | 19µM* | · | 0% | -16% | · | 1%
O=C(/C=C/c1ccccc1Cl)Nc1cccnc1 | 1.3µM* | · | 1.1µM* | 4.1µM* | · | 1.8µM*
COc1ccc(C(=O)Nc2ccc3c(c2)OCCO3)cc1 | 0.85µM* | -16% | 0.45µM* | ? | 1.8µM* | 0.71µM*
CCNc1ncc2ncc(=O)n(C)c2n1 | · | -4% | · | · | 0% | ·
Cn1c(-n2c(-c3ccco3)nc3ccccc3c2=O)nc2ccccc21 | 21µM* | -6% | 0% | -1% | -10% | -5%
COc1cccc(/C=N/NC(=O)c2nnn(-c3nonc3N)c2-c2cccs2)c1 | ? | · | 8% | -5% | · | 1%
COc1ccc(CNC(=O)COC(=O)CCCOc2ccc(Cl)cc2Cl)cc1OC | 17µM* | -4% | 1% | -2% | 2% | -3%
CCCCN(CC)CCNC(=O)CCC(=O)Nc1ccc2nc(N3CCN(C)CC3)cc(C)c2c1 | -4% | 0% | 8% | 6% | -11% | -3%
CCC(=O)Nc1nnc(S(=O)(=O)N(C)c2ccccc2)s1 | 0% | · | -3% | 1% | · | 2%
COc1ccc(CNC(=O)CN(C)S(=O)(=O)c2ccc3c(c2)OCCO3)cc1OC | · | · | 2% | 0% | · | 0%
